Screens (PubChem)
Shiga inhibitor – inhibitors of Shiga toxin in Vero cells | Vero cells, Shiga toxin protein synthesis inhibition reporter | inhibition, % at 38.7 µM | 290,000 compounds, 9.2% hits; in the data active = inhibition mostly above about 28%, no sharp cut-off; inactive = mostly below about 43%; note: 0% is about no effect
CHX counter – counter-screen for Shiga toxin inhibitors: cycloheximide protein synthesis inhibition; 300,000 compounds, 12% hits; AID 2314; max response, %; cell reporter, cycloheximide protein synthesis inhibition counterscreen; in the data active = max response mostly above about 13%, no sharp cut-off; inactive = mostly below about 14%; note: read at 38.3 µM for the half of the compounds with a filed dose; 0% is about no effect
Lassa entry inh – Lassa virus entry inhibition. Potency, µM (titrated, usually from 37.9 µM), inactives show top-dose activity change, negative = inhibition, actives largely listed as inhibitors. 300,000 compounds, 1.2% hits. Lassa virus pseudotype entry inhibition, cell reporter; calls by dose curve; tested in HEK293 cells; note: potency is the fitted concentration of half-maximal effect; % is set by controls: 0 for no effect and ±100 for the full control effect; nearly all actives have a fitted effect of over 50% in size
Pf growth 96h – P. falciparum growth inhibition at 96 hour, primary screen for plastid delayed-death inhibitors | 320,000 compounds, 6.9% hits | P. falciparum luciferase reporter growth, 96 h | Potency, µM (highest dose often 28.7 µM), inactives show top-dose activity change, negative = inhibition, hits mostly inhibitors | AID 504834; note: potency is the fitted concentration of half-maximal effect; % is set by controls: 0 for no effect and ±100 for the full control effect
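Compounds incubated with erythrocytes infected by luciferase-expressing P. falciparum (2% hematocrit, 0.05% parasitemia final) for 96 hours, 37 C in 5% CO2. Growth inhibition scored as decreased luciferase luminescence.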
MARV entry inh – blocks Marburg virus binding to or entry into cells; Potency, µM (series often up to 37.8 µM), inactives show at the highest dose activity change, negative = inhibition, actives largely listed as inhibitors; AID 540276; Marburg virus pseudotyped entry inhibition, cell reporter; 300,000 compounds, 1.8% hits; calls by dose curve; tested in HEK293 cells; note: potency is the fitted concentration of half-maximal effect; % is set by controls: 0 for no effect and ±100 for the full control effect
Pf growth 48h – P. falciparum growth inhibition at 48 hours (one generation); P. falciparum luciferase growth in erythrocytes, 48 h; Potency, µM (series often up to 28.7 µM), inactives show top-dose activity change, negative = inhibition, usual class: inhibitors; 310,000 compounds, 5.9% hits; note: potency is the fitted concentration of half-maximal effect; % is set by controls: 0 for no effect and ±100 for the full control effect
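Cell-based growth assay: transgenic P. falciparum expressing firefly luciferase, cultured in red cells within RPMI 1640 containing 0.5% w/v Albumax, 24 mM bicarbonate and gentamycin. A drop in luciferase activity indicates inhibition.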
The depositor's hits bear a star; ? = inconclusive; . = not tested or not shown; ! = a repeat was not active; [ ] = dose if it differs, or a comment. Shown are actives, neighbours in structure and some others; about 19% of the full set was active somewhere. Unless noted, calls come from the whole dose curve; as a rule, active = well fitted inhibition curve with a large enough effect; inconclusive = small, poorly fitted or top-dose-only effect, or another doubt; inactive = no such curve, though single readings can be large or run the other way.

SMILES	Shiga inhibitor	CHX counter	Lassa entry inh	Pf growth 96h	MARV entry inh	Pf growth 48h
COC(=O)CSc1ccc2nnc(-c3ccc(F)cc3)n2n1	-9.3	-1.3	5.5%	-10.7%	-3.1%	20.4%
Nc1nc(Nc2ccccc2)sc1C(=O)c1ccccc1	89.7*	36.2*	?	6.1%	-16.2%[46.1 µM]	-16.8%
Cc1cc(NC(=O)CSc2nc3ccccc3c(=O)n2C(C)c2ccccc2)no1 (stereo not given)	-5.8	-4.0	2.51µM*	11.7µM*	3.16µM*	.
Cc1cc(NC(=O)c2cc(-c3ccc(O)cc3)on2)no1	92.6*	42.2*	.	58.1%	.	85.0%
COc1ccccc1NC(=O)CSc1ccc(-c2ccccn2)nn1	18.8	13.0*	?	?	?	?
CN1CCN(c2cnn(-c3ccccc3)c(=O)c2Br)CC1	52.7*	29.4*	.	?	.	37.3%[5.75 µM]
CCCCCCCCCC(=O)O[C@H]1CC[C@H]2[C@@H]3CCC4=CC(=O)CC[C@]4(C)[C@H]3CC[C@]12C	.	.	.	8.49µM*	.	12µM*
CC1CN(C(C)C(=O)NNC(=O)c2ccc(F)cc2)CC(C)O1 (stereo not given)	.	.	25.6%[46.1 µM]	.	3.7%[46.1 µM]	.
Cc1ccc(OCC(=O)Nc2cccc(S(=O)(=O)N3CCCCC3)c2)c([N+](=O)[O-])n1	-2.3	-2.6	-0.6%	?	?	-23.4%
Cn1nnc(NCc2cc(Br)ccc2OCc2ccccc2F)n1	-15.4	-4.8	.	-8.8%	.	?
COc1ccc(NC(=O)CCC(=O)c2ccc(Cl)cc2)cn1	.	.	.	7.6%	.	-22.3%
CN1CCc2cccc3c2[C@H]1Cc1ccc(O)c(O)c1-3	-13.7	-3.5	?	2.33µM*!	-26.8%	2.94µM*
COc1ccc(C(=O)NCCN2CCN(C(=O)c3ccc(OC)cc3)CC2)cc1	-9.0	-2.7	1.2%	15.5%	9.6%	?
O=C(CCl)N1CCN2C(=O)c3ccccc3C12c1ccc(Cl)cc1 (stereo not given)	-4.7	-2.5	-5.0%	?	?	-4.0%
Cc1ccc(C(=O)NCCN2C3=NC[C@@H](Cc4ccccc4)N3C[C@H]2Cc2ccc(O)cc2)cc1Br	-15.7	-2.5	.	?	.	9.28µM*
O=S(=O)(c1cccc(-c2csc(-c3cccnc3)n2)c1)N1CCOCC1	22.4	1.7	-23.1%	?	-10.7%[46.1 µM]	?
O=C(Nc1ccccc1)C1=C[C@H](c2ccc(Br)cc2)C[C@H](OCc2ccc(CO)cc2)O1	69.2*	41.1*	.	?	.	-26.1%
COc1ccc(-c2cc(C(=O)NN)[nH]n2)cc1OC	11.5	8.3	.	6.4%	.	7.4%
Cn1cccc1C(=O)NC(=O)COC(=O)c1ccccc1O	19.4	16.8*	-12.8%	.	-4.0%	5.4%
COc1cc(SC)ccc1C(=O)Nc1ncc(Cl)cc1Cl	79.3*	34.6*	?	155.9%	-2.1%[46.1 µM]	111.7%
CC(C)C(=O)N1CCN(c2ccc(NC(=O)c3ccc4c(c3)OCCO4)cc2Cl)CC1	-12.0	-2.1	25.9µM*	4.65µM*	6.51µM*	.
Cc1csc(=O)n1CC(=O)OCC(=O)NNC(=O)c1ccccc1	7.5	6.5	17.4%	43.6%	8.2%	3.1%
O=C(CCNC(=O)c1ccc(Br)cc1)NCc1ccccc1F	.	.	-14.8%	?	-29.7%[46.1 µM]	54.7%
CCCc1ccc2oc(C(=O)N3CCN(C4CCS(=O)(=O)C4)CC3)c(C)c2c1 (stereo not given)	19.0	22.9*	0.8%[46.1 µM]	?	12.8%[46.1 µM]	7.9%
Cc1ccsc1/C=C(\CC(=O)O)c1nc2ccccc2o1	50.8*	22.0*	29.0%[46.1 µM]	43.6%	15.2%[46.1 µM]	109.6%
SMILES	Shiga inhibitor	CHX counter	Lassa entry inh	Pf growth 96h	MARV entry inh	Pf growth 48h
Cc1cccc(-c2nnc(SCC(=O)N3CCOCC3)o2)c1	70.5*	20.7*	?	?	?	118.6%
CCCCc1cc(=O)oc2c(CN(C)C)c(O)ccc12	-8.8	-2.5	-0.9%	-22.1%	-32.6%	?
COc1ccc(C(=O)n2nc(C)cc2Nc2ccccc2)cc1	72.3	43.3*	?	.	?	69.6%
Cc1cc([N+](=O)[O-])nn1CC(=O)N/N=C/c1ccccc1F	11.1	-1.4	14.4%	5.1%	1.1%	-10.6%
CCO[C@H]1OC(C(=O)N2CCOCC2)=C[C@@H](c2cn(C(C)=O)c3ccccc23)[C@@H]1CCCO	-8.6	0.9	.	-15.4%	.	7.4%
COc1ccc(-c2cn[nH]c2-c2ccc(OCc3ccc(F)cc3)cc2O)cc1OC	7.8	1.5	?	-6.3%	?	10.4µM*
COc1ccc(S(=O)(=O)N2CCN(C(=O)c3ccco3)CC2)c(C)c1C	-9.3	0.5	.	133.8%	.	-2.9%
COC(=O)c1ccccc1S(=O)(=O)N1CCC(C(=O)OCC(=O)NC2CCCCC2C)CC1 (stereo not given)	.	.	.	23.6%	.	-12.3%
Cc1ccc(SCc2ccc(C(=O)NCc3cccnc3)cc2)cc1	33.3	15.8	-1.7%	1.2%	?	4.9%
Cc1ccc(C(=O)Nc2ccc3ccccc3n2)cc1	42.3*	41.4*	?	410.9%	?	175.8%
CCOC(=O)C1(CC2CCCCO2)CCN(Cc2nccn2-c2ccc(OC)cc2)CC1 (stereo not given)	-7.2	-1.5	-8.9%[46.1 µM]	-11.0%	-24.3%[46.1 µM]	10.4µM*
Cc1[nH]c2ccccc2c(=O)c1CN(C)Cc1ccccc1	49.1	26.7*	-4.0%	?	29.6%[46.1 µM]	-7.5%
Cc1ccc(NC(=O)c2onc(C)c2Cl)cc1	62.3*	30.2*	.	-45.3%	.	.
CCOC(=O)c1cnc(SSc2ncc(C(=O)OCC)c(N)n2)nc1N	.	-2.6	.	?	.	-9.4%
CCOC(=O)c1sc(=S)n(-c2ccc3c(c2)OCO3)c1N	29.8	29.7*	-0.6%	-16.3%	?	-22.2%
O=C(CCc1ccccc1)Nc1ccc2ccccc2n1	103.8*	46.7*	?	?	?	114.1%
CC(C)(C)NCc1cc(Cl)ccc1OCc1ccccc1F	9.7	-5.6	-26.7%	8.28µM*	?	-16.6%[5.75 µM]
CCOC(=O)Cc1csc(NC(=O)c2cccc(N3C(=O)CCC3=O)c2)n1	-19.1	-2.1	6.0%	.	0.4%	11.4%
N#CCC(N)=C(C#N)C#N	-7.6	-3.4	10.9%	?	?	0.0%
O=C(O)CCc1ccc(-c2ccc(F)cc2)n1Cc1ccco1	-24.3	-2.8	5.1%	20.6%	11.9%	10.8%
